From PubChem
Methyltransferases – Primary Screen for Target Class Profiling of Small Molecule Inhibitors of Methyltransferases; calls only at 40 µM; actives 3.9% (n = 25,000); purified enzyme, MTase-Glo SAH luminescence; stronger effect = lower value; AID 1745853, 2022; call rule not given here
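Each enzyme was reacted with SAM and its substrate, with compounds tested once at 40 uM; SAH formed was read by MTase-Glo luminescence.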
* marks the source's active call; other numbers are inactive results; i = inactive; + = active, no number; ! = a repeat was not active. Only a selection was taken, and hits are over-represented in it overall. On the % scale 0 is the no-effect control and ±100 the full control effect.

SMILES | Methyltransferases
COc1c(Nc2ncc(Cl)c(N[C@H]3[C@@H](C(N)=O)[C@@H]4C=C[C@H]3C4)n2)ccc2c1CC[C@@H](N1CCOCC1)CC2 | i
CCOCCCNC(=O)C1c2c(n(C)c3ccccc23)SCC(=O)N1Cc1ccco1 (configuration not stated) | i
COc1ccc(OC)c2c1cc1n2CC(C)(C(=O)NC2CCCCCC2)N(Cc2cccnc2)C1=O (configuration not stated) | i
C=CC(=O)Nc1cccc(CN2C(=O)N(c3c(Cl)c(OC)cc(OC)c3Cl)Cc3cnc(NCCCCN(CC)CC)nc32)c1 | +
COc1ccc(N2C(=O)c3cc(-c4ccccc4)nn3CC2(C)C(=O)NCc2ccccc2OC)cc1 (configuration not stated) | i
CCCNCCOc1ccc(NC(=O)c2c[nH]c3c2C(=O)CCC3)cc1F | i
O=C(CCn1ccc2cc(S(=O)(=O)N3CCCCC3)ccc21)NCc1ccccc1F | i
Cc1cc2c(cc1S(=O)(=O)NCc1ccc(F)cc1)n(C)c(=O)n2C | i
COc1ccc(NC(=O)N2CCn3cccc3C2Cc2ccccc2)c(OC)c1 (configuration not stated) | i
CC1(CO)CC(O)C2(C)CCC3(C)C(=CCC4C5(C=O)CCC(OC6OC(C(=O)O)C(O)C(O)C6OC6OC(C(=O)O)C(O)C(O)C6O)C(C)(C)C5CCC43C)C2C1 (configuration not stated) | +
C/C=C/c1ccc2oc(-c3ccc(O)c(OC)c3)c(C)c2c1 | i
O=C(CCc1nnn2c1CN(C(=O)c1cccc3[nH]ccc13)CC2)N1CCCC1 | i
C/C=C(\C)C(=O)O[C@H]1[C@@H](O[C@]2(COC(=O)CC(C)C)O[C@H](COC(=O)C(C)CC)[C@@H](OC(C)=O)[C@@H]2O)O[C@H](COC(C)=O)[C@@H](O)[C@@H]1O (some centres not stated) | i
COc1ccc(OC)c(CN2C(=O)c3cc4ccccc4n3CC2(C)C(=O)NCCC(C)C)c1 (configuration not stated) | i
CSCCC(NS(=O)(=O)c1ccc2c(c1)oc(=O)n2C)C(=O)N1CCN(Cc2ccccc2)CC1 (configuration not stated) | i
COc1cc(/C=C/C(=O)O[C@H]2[C@@H]3C=CO[C@@H](O[C@@H]4O[C@H](CO)[C@@H](O)[C@H](O)[C@H]4O)[C@@H]3[C@@]3(CO)O[C@@H]23)ccc1O | +
CCOC(=O)C1CCCN(C(=O)C2CCc3nnc(C4CC4)n32)C1 (configuration not stated) | i
CC(=O)N1CCc2nn(CC(=O)N3CCN(c4ccccc4)CC3)c(=O)cc2C1 | i
CN1CCCCCCN(C(=O)c2cc(CN3CCOCC3)on2)[C@H]2CCC[C@H]2C1=O | i
CC(C)CCN1C(=O)c2ccc(-c3ccco3)n2CC1(C)C(=O)NC1CCCCCC1 (configuration not stated) | i
COC(=O)[C@H](Cc1ccc([N+](=O)[O-])cc1)NC(=O)c1cccc2ccccc12 | i
CCN1CC2(CCN(Cc3nc(COC)no3)CC2)CC(c2ccccc2)C1=O (configuration not stated) | i
O=C(CC1CCCC1)N1CCC(c2noc(-c3cnccn3)n2)C1 (configuration not stated) | i
CN(C)CCCNC(=O)c1ccc(-c2cc(O)c3ncccc3c2)cc1 | +
COc1cc(OC)cc(C(=O)N[C@@H]2COCC[C@@H]2Oc2cccc(F)c2)c1 | i
SMILES | Methyltransferases
CCCn1c(=O)c2ccc(C(=O)NC3CCCCC3)cc2n2c(=O)n(CC(N)=O)nc12 | i
C=CCCC(CN1CCCOCC1)Oc1nccc(N(C)CC)n1 (configuration not stated) | i
COc1ccc(F)c(-c2nc(CN(C)CC3(CO)CC3)c(C)o2)c1 | i
CCCn1c(=O)c2ccc(C(=O)NC3CCCCC3)cc2n2c(=O)n(Cc3ccc(C)cc3)nc12 | i
Cc1ccc(NC(=O)Cn2nc3n(CC(C)C)c(=O)c4ccccc4n3c2=O)c(Cl)c1 | i
C[C@@]12C[C@]3(O)O[C@H](O1)[C@]1(COC(=O)c4ccccc4)[C@H]3C[C@@]12O[C@@H]1O[C@H](COC(=O)c2ccccc2)[C@@H](O)[C@H](O)[C@H]1O | i
C[C@@H]1CC[C@]2(C(=O)O)CC[C@]3(C)C(=CCC4[C@@]5(C)C[C@@H](O)[C@H](O)[C@@](C)(CO)C5CC[C@]43C)C2[C@H]1C (some centres not stated) | i
CCCn1cc(C(=O)N2C[C@@H](N(C)C)[C@H](c3ccc(C)cc3)C2)c(C)n1 | i
Cc1ccc(NC(=O)Cn2nc3n(CCC(C)C)c(=O)c4ccc(C(=O)NC(C)C)cc4n3c2=O)cc1 | i
O=c1c2ccccc2n2c(=O)n(Cc3ccc(F)cc3Cl)nc2n1CCc1ccccc1 | i
CC1CN(S(=O)(=O)c2ccc3[nH]c4c(c3c2)CCCC4)c2ccccc2O1 (configuration not stated) | i
Cc1nc(Nc2ncc(C(=O)Nc3c(C)cccc3Cl)s2)cc(N2CCN(CCO)CC2)n1 | +
O=C(Cn1nc2c(cc1=O)CCCCC2)Nc1nnc(C2CCCO2)s1 (configuration not stated) | i
CSc1ccc(CNC(=O)c2cc3n(n2)CC(C)(C(=O)NC2CCCC2)N(C)C3=O)cc1 (configuration not stated) | i
C=CC1(C)CC2=CCC3C(C)(C(=O)O)CCCC3(C)C2CC1OC(C)=O (configuration not stated) | i
CN(C)CCOC(c1ccccc1)c1ccccc1 | i
O=C1NC(=O)c2c1c(-c1ccccc1)cc1[nH]c3ccc(O)cc3c21 | +
Cc1ccc(N2C(=O)c3cc4sccc4n3CC2(C)C(=O)NC2CCCCC2)cc1C (configuration not stated) | i
O=C(O)CC1(CC(=O)N[C@@H]2C=C(C(=O)N[C@H]3CCCNC3=O)C[C@@H](O)[C@@H]2O)CCCC1 | i
COc1ccc(CN2C(=O)c3cc4ccccc4n3CC2(C)C(=O)NCc2ccccc2OC)c(OC)c1 (configuration not stated) | i
CC(C)OCCCn1c(=O)c2ccccc2n2c(=O)n(Cc3ccc(Cl)cc3)nc12 | i
COc1cccc(Nc2ncc3c(n2)C(C)(C(=O)N2CCN(c4ccccn4)CC2)CC3)c1 (configuration not stated) | i
CCOc1ccc(CN2C(=O)c3c(C(=O)OC)ncn3CC2(C)C(=O)NC2CCCC2)cc1OC (configuration not stated) | i
CN(C)c1ccc(Nc2c3ccc(NC(=O)CCN4CCCC4)cc3nc3cc(NC(=O)CCN4CCCC4)ccc23)cc1 | +
COc1ccc(NC(=O)c2nc3sccn3c2-c2ccncc2)cc1 | i
SMILES | Methyltransferases
O=[N+]([O-])c1ccc(CNc2nc(NCc3cccc(C(F)(F)F)c3)nc3nc[nH]c23)cc1 | +!
C=CC(=O)Nc1cccc(Nc2nc(Nc3ccc(OCCOC)cc3)ncc2F)c1 | +
COCC(=O)Nc1ccc(-c2noc([C@@H]3CCCN3Cc3ncc[nH]3)n2)cn1 | i
Cc1cc(C)n(-c2nc3cc(Cl)ccc3nc2Nc2ccc3c(c2)n(C)c(=O)n3C)n1 | i
NC(=Nc1ccc(CCNCc2cccc(Cl)c2)cc1)c1cccs1 | +
CCN1CCN(c2nc3c(S(=O)(=O)c4ccccc4)nnn3c3ccc(Cl)cc23)CC1 | i
